Inconclusive results are not listed. Entries that show only a call come without a potency. A number with no mark means an inactive call. Active and inactive are the calls of the source. The call rests on the fitted dose curve.

The assay can be described thus: p53 small molecule agonists, cell-based qHTS assay with rat liver microsomes (AID 1963578). The conditions noted are these: HCT-116 p53RE-bla, beta-lactamase ratio, 16 h; series mostly up to 66 µM. The source says:
U.S. Tox21 Program National Center for Advancing Translational Sciences [NCATS] Division of Preclinical Innovation [DPI] U.S. Environmental Protection Agency [EPA] National Institutes of Environmental Health Sciences [NIEHS] National Toxicology Program [NTP] U.S. Food and Drug Administration [FDA] Tox21 Assay Overview: p53, a tumor suppressor protein, is activated following cellular insult, including DNA damage and other cellular stresses. The activation of p53 regulates cell fate by inducing DNA repair, cell cycle arrest, apoptosis, or cellular senescence. The activation of p53, therefore, is a good indicator of DNA damage and other cellular stresses. […] The activation of the reporter gene under culture conditions can be detected by fluorescence intensity. This cell line was used to screen the Tox21 10K compound library in the condition of presence of rat liver microsomes and to identify agonists that activate the p53 signaling pathway after in vitro metabolic activation (Ooka et al., Archive of Toxicology 96:1975-1987, 2022).
Tox21 Assay Protocol Summary: The p53RE-bla cells were dispensed at 4,000cells/3ul/well in 1536-well black-clear bottom plates. After the assay plates were incubated at 37 C, 5% CO2 incubator for 5 hours, 23 nL of compounds dissolved in DMSO, positive controls or DMSO only was transferred to the assay plate. Following compound addition, 3 uL of rat liver microsomes (Molecular Toxicology, Boone, NC) at final concentration of 0.5 mg/mL and 1uL of Beta-Nicotinamide adenine dinucleotide 2-phosphate (NADPH) at final concentration of 0.5 mg/mL were transferred to the assay plate. The plates were incubated at 37 C for 16 hours. 1 uL of LiveBLAzer detection mixture was added to each well and the plates were incubated at room temperature in the dark for 2 h.
In general terms: Quantitative high-throughput screening tests each substance at several concentrations.
With `CC1=C(C/C=C(\C)CCC[C@H](C)CCC[C@H](C)CCCC(C)C)C(=O)c2ccccc2C1=O`, the Potency result was “inactive”.

`C=CCCCCCC`: the Potency entry was “inactive”.

As for `COc1cc(C=C2CCC/C(=C\c3ccc(O)c(OC)c3)C2=O)ccc1O`, the Potency entry is “inactive”. In the case of `CO[C@H]1C=CO[C@@]2(C)Oc3c(C)c(O)c4c(O)c(c5c(c4c3C2=O)=NC2(CCN(CC(C)C)CC2)N=5)NC(=O)/C(C)=C\C=C/[C@H](C)[C@H](O)[C@@H](C)[C@@H](O)[C@@H](C)[C@H](OC(C)=O)[C@@H]1C`, the Potency entry is “inactive”. With `CC(C(O)c1ccccc1)N(C)CCOC(c1ccccc1)c1ccccc1` (stereo not given), the Potency result is “inactive”.

Take `CN(C)CCCN1c2ccccc2Sc2ccc(C(F)(F)F)cc21`: the Potency entry was “inactive”. In the case of `O=C(NCC(O)CO)c1c(I)c(C(=O)NCC(O)CO)c(I)c(N(CCO)C(=O)CO)c1I` (stereo not given), the Potency entry was “inactive”. For `CCC(C)n1ncn(-c2ccc(N3CCN(c4ccc(OC[C@H]5CO[C@](Cn6cncn6)(c6ccc(Cl)cc6Cl)O5)cc4)CC3)cc2)c1=O` (stereo not given in full), the Potency entry was “inactive”. For the compound `Cc1ccccc1C(=O)Nc1ccc(C(=O)N2CCCC(O)c3cc(Cl)ccc32)c(C)c1` (stereo not given), the Potency entry was “inactive”.

Regarding `O=C1C=CC(=O)N1c1ccc(Cc2ccc(N3C(=O)C=CC3=O)cc2)cc1`, the Potency result is “inactive”. Same read-out and setting: with `CCCCO` the entry was “inactive”. The same measure, in the same setting: to `CCN(CC)c1ccc(N=Nc2ccccc2)cc1` belongs “inactive”; to `Cc1cc2c(cc1C(F)(F)F)N(C(=O)Nc1ccc(Oc3cccnc3C)nc1)CC2`, “inactive”. The same measure, in the same setting: with `O=C(CC(=O)c1ccccc1)c1ccccc1` the entry was “inactive”; with `CCOC(=O)Nc1ccc2c(c1)N(C(=O)CCN1CCOCC1)c1ccccc1S2`, “inactive”; with `CCC(CN)=C(c1ccccc1)c1ccccc1`, “inactive”.

With `CC1CC(=O)NN=C1c1ccc(NCC(C)(C)NCC(O)COc2cc(Cl)ccc2C#N)cc1` (stereo not given), the Potency entry is “inactive”. Same read-out and setting: with `CCCCCCCCCCCCCCCBr` the entry was “inactive”; with `CO`, “inactive”.

Take `O=C(OC[C@H]1O[C@@H](OC(=O)c2cc(O)c(O)c(OC(=O)c3cc(O)c(O)c(O)c3)c2)[C@H](OC(=O)c2cc(O)c(O)c(OC(=O)c3cc(O)c(O)c(O)c3)c2)[C@@H](OC(=O)c2cc(O)c(O)c(OC(=O)c3cc(O)c(O)c(O)c3)c2)[C@@H]1OC(=O)c1cc(O)c(O)c(OC(=O)c2cc(O)c(O)c(O)c2)c1)c1cc(O)c(O)c(OC(=O)c2cc(O)c(O)c(O)c2)c1`: the activation is -4% [at 13.6 µM]. For the compound `Oc1c(Cl)cc(Cl)c2cccnc12`, the Potency result was “inactive”. As for `CCC(=O)OCCc1ccccc1`, the Potency result is “inactive”.

Consider `CCc1nn(CCCN2CCN(c3cccc(Cl)c3)CC2)c(=O)n1CCOc1ccccc1`, for which the Potency entry is “inactive”. On the same count and under the same terms, with `O=C(O)COC(=O)Cc1ccccc1Nc1c(Cl)cccc1Cl` the entry was “inactive”; with `CCN(CC)CCOC(=O)C(c1ccccc1)C1CCCCC1` (stereo not given), “inactive”.

Consider `COc1ccc2cc(CCC(C)=O)ccc2c1`, for which the Potency result was “inactive”. Consider `CCCC(CCC)(C(=O)OCC)C(=O)OCC`, for which the Potency result was “inactive”.

`NCc1ccccc1`: the Potency entry was “inactive”. On to `Brc1ccccc1-c1ccccc1`, for which the Potency result is “inactive”. As to `Cc1c(-c2ccccc2)oc2c(C(=O)OCCN3CCCCC3)cccc2c1=O`, the Potency entry is “inactive”. Consider `C=C(C)[C@@H]1CC=C(C)CC1`, for which the Potency result is “inactive”.

As for `Cc1cccc(OCC(O)CNC(C)(C)C)c1C` (stereo not given), the Potency entry was “inactive”.

Consider `O=[N+]([O-])c1ccc(Nc2ccc(Nc3ccccc3)c(S(=O)(=O)O)c2)c([N+](=O)[O-])c1`, for which the Potency entry is “inactive”. Still for that read-out and setting: to `O=C1Cc2cc(CCN3CCN(c4nsc5ccccc45)CC3)c(Cl)cc2N1` belongs “inactive”.

Take `CC(=O)c1ccc2c(c1)[C@H](NC(=O)c1ccc(F)cc1)[C@@H](O)C(C)(C)O2`: the Potency entry was “inactive”. As for `CN(C)CCCN(C)C`, the activation was 5.56% [at 5.99 µM].

For the compound `CCCCCC(C)OC(=O)COc1ccc(Cl)c2cccnc12` (stereo not given), the Potency entry is “inactive”. As for `CCCCCC`, the Potency entry was “inactive”. As to `O=C(O)CCCCCCCCCCCBr`, the Potency entry is “inactive”. On to `CCCCOC(=O)CO`, for which the Potency result was “inactive”.

(Values after PubChem BioAssay (Tox21).)
